Test results as given in PubChem BioAssay (NCATS).
Calls of active or inactive are those of the source. The rule behind the calls is not given here. Numbered stars: 1 amine (or outer) side, 2 acyl side, 3 side chain; on linkers, the order of the positions; unused ones are H or OH. Bridge positions count the residues as written; N and C are the ends. Square brackets hold non-standard residues; d marks the D form. Peptide text beside a SMILES is read from it. I, II: the chains in the order shown. ξ: configuration not given here. Actinocin(9to1) = Cc1c2oc3c(C)ccc(C(=O)[*:1])c3nc-2c(C(=O)[*:2])c(N)c1=O; ξNMeV = CNC(C(=O)O)C(C)C; ξV = CC(C)C(N)C(=O)O; Sar = CNCC(=O)O

Legend:
[1] = Immunotoxin (HA22) sensitization/mitigation study. Vehicle arm (PBS) (AID 1159510)
[2] = Immunotoxin (SS1P) sensitization/mitigation study. Vehicle arm (DMEM) (AID 1159513)
Potency is the fitted concentration of half-maximal effect.

Compound	Potency [1]	Potency [2]
CCN(CC)CCn1c(=O)c(Cc2ccc(OC)cc2)nc2ccccc21	inactive	inactive
COc1cc(Oc2ccnc3cc(OC)c(OC)cc23)ccc1NC(=O)NC(C)c1nccs1 (centres undefined)	16600 nM (active)	20.9 µM (active)
Nc1nc(Nc2ccc(S(N)(=O)=O)cc2)nn1C(=O)c1c(F)cccc1F	833 nM (active)	3.72 µM (active)
Cn1c(Nc2ccc(C(F)(F)F)cc2)nc2cc(Oc3ccnc(-c4ncc(C(F)(F)F)[nH]4)c3)ccc21	11800 nM (active)	23.5 µM (active)
CN(C)c1ccc(C2Nc3ccc4ccccc4c3C3=C2C(=O)CC(C)(C)C3)cc1Br (centres undefined)	11800 nM (active)	18.7 µM (active)
CC(C)(C)COc1ccc(-n2cc(C(=O)O)cn2)cc1C#N	18700 nM (active)	inactive
Cc1[nH]nc2ccc(-c3cncc(OC[C@@H](N)Cc4ccccc4)c3)cc12	1180 nM (active)	1.32 µM (active)
O=C(C=Cc1cccnc1)NCCCCC1CCN(C(=O)c2ccccc2)CC1	inactive	inactive
Cc1ccc(C(=O)N(CCCN)[C@@H](c2nc3cc(Cl)ccc3c(=O)n2Cc2ccccc2)C(C)C)cc1	3.7 nM (active)	0.0053 µM (active)
CC(C)[C@H](CO)Nc1nc(Nc2ccc(C(=O)O)c(Cl)c2)c2ncn(C(C)C)c2n1	inactive	inactive
C=CCn1c(=O)c2cnc(Nc3ccc(N4CCN(C)CC4)cc3)nc2n1-c1cccc(C(C)(C)O)n1	187 nM (active)	0.166 µM (active)
C=CC(=O)Nc1cccc(Oc2nc(Nc3ccc(N4CCN(C)CC4)cc3OC)ncc2Cl)c1	16600 nM (active)	23.5 µM (active)
CC(=O)Nc1ccc([C@H](C)C(=O)Nc2ncc(C(C)C)s2)cc1	296 nM (active)	0.662 µM (active)
O=C(C=Cc1cccc(S(=O)(=O)Nc2ccccc2)c1)NO	264 nM (active)	0.833 µM (active)
COc1ccc(-c2ccc3c(N4CCOC[C@H]4C)nc(N4CCOC[C@H]4C)nc3n2)cc1CO	469 nM (active)	0.0105 µM (active)
CC[C@@H](C)[C@H](NC(=O)[C@H](CC1CCCCC1)NC(=O)c1ccno1)C(=O)N1CCC2(CCc3ccccc32)CC1	inactive	16.6 µM (active)
Cc1c2oc3c(C)ccc(C(=O)N[C@@H]4C(=O)NC(C(C)C)C(=O)N5CCC[C@H]5C(=O)N(C)CC(=O)N(C)C(C(C)C)C(=O)O[C@@H]4C)c3nc-2c(C(=O)N[C@@H]2C(=O)NC(C(C)C)C(=O)N3CCC[C@H]3C(=O)N(C)CC(=O)N(C)C(C(C)C)C(=O)O[C@@H]2C)c(N)c1=O (some centres undefined) (I: T[ξV]P[Sar][ξNMeV] / II: T[ξV]P[Sar][ξNMeV]; ester I:1-I:C, II:1-II:C; linker I:N-II:N via Actinocin(9to1))	33.2 nM [activator] (active)	0.003 µM (active)
